The text below walks through data of PubChem BioAssay (NCATS).

Results filed as inconclusive are left out. Calls of active or inactive are those of the source. The call rests on the fitted dose curve; in most records, active means well fitted curve in the direction sought with a large enough effect; inconclusive means small, poorly fitted or top-dose-only effect, or another doubt; inactive means no such curve, though single readings can be large; an effect the other way counts as inactive or inconclusive. *1 amine or outer side, *2 acyl side, *3 side chain or, on linkers, in order; H or OH if unused. Where a SMILES comes first, the peptide text is derived from it. Bridges are numbered along the chain shown (N, C = ends). [ ]: non-standard residue; d: D form. The star is where a group is joined. ξ: configuration not given here. ξhTyr(3S-OH,4S-OH,3'-OSO3H) = NC(C(=O)O)[C@H](O)[C@@H](O)c1ccc(O)c(OS(=O)(=O)O)c1; Orn(4R-OH,5R-OH) = O=C([C@H](C[C@@H](O)[C@@H](O)N[*:3])N[*:1])[*:2]; X2 = CCCCCOc1ccc(-c2cc(-c3ccc(C(=O)*)cc3)no2)cc1; X3 = C[C@H]1CN([*:1])C(C(=O)[*:2])[C@H]1O; ξGln(3R-OH) = NC(=O)C[C@@H](O)C(N)C(=O)O; ξPro(4R-OH) = O=C(O)C1C[C@@H](O)CN1; ξThr(3R) = C[C@@H](O)C(N)C(=O)O
Potency means the concentration at half of the fitted maximal effect.

The subject of one test is Zika virus NS2B-NS3 protease (unlinked complex). Kind of test: Confirmatory screen GU AMC qHTS for Zika virus inhibitors (AID 1347153). Further: nearly all actives have a fitted effect of over 70% in size. To be noted: Recombinant NS2B-NS3 protease, AMC substrate fluorescence; series mostly up to 111 µM; activity, negative = inhibition: at the top concentration. The essentials:
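Unlinked enzyme 25 nM, Tris pH 8.0/0.01% Tween 20; cpd 15 min RT, dark; + AMC substrate 10 µM (Km 18.3 µM); 340/450 nm read at t0 and 15 min; % inhibition → 4-param fit.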
For `CCCCCOc1ccc(-c2cc(-c3ccc(C(=O)N[C@H]4C[C@@H](O)[C@@H](O)NC(=O)C5[C@@H](O)[C@@H](C)CN5C(=O)C([C@H](O)CC(N)=O)NC(=O)C([C@H](O)[C@@H](O)c5ccc(O)c(OS(=O)(=O)O)c5)NC(=O)C5C[C@@H](O)CN5C(=O)C([C@@H](C)O)NC4=O)cc3)no2)cc1` (stereo partly drawn) (X2-[Orn(4R-OH,5R-OH)][ξThr(3R)][ξPro(4R-OH)][ξhTyr(3S-OH,4S-OH,3'-OSO3H)][ξGln(3R-OH)][X3]; lactam 1-C), the Potency was 21.5 µM (active).

For the compound `Cc1ccc2[nH]c(=O)c(C3=NN(C(=O)CCC(=O)O)C(c4ccc(Br)cc4)C3)c(-c3ccccc3)c2c1` (stereo unspecified), the Potency is 49.4 µM (active).

With `COc1cc(/C=C/c2ccccc2)c(C(=O)O)c(O)c1CC=C(C)C`, the Potency is 34.3 µM (active).

Consider `COc1cc2c(c(O)c1OC/C=C(\C)CC/C=C(/C)CCC=C(C)C)CN(C(CCC(=O)O)C(=O)O)C2=O` (stereo unspecified), for which the Potency is 34.1 µM (active).

In the case of `C/C=C/C=C/C=C/C(=O)O[C@@H]1[C@@H](OC)C2=C(C(=O)N(C(CCC(=O)O)C(=O)O)C2)[C@@]2(C)CCCC(C)(C)[C@H]12` (stereo partly specified), the Potency is 9.61 µM (active).

Take `O=C(O)C1(c2ccc(-c3ccc(Cl)c(Cl)c3)c(F)c2)CC1`: the Potency is 44.1 µM (active).

Regarding `COc1cc(C)c(C(=O)OC2C(C)OC(OC3CCC(C)C4C3C=C(C)C3/C(C)=C\CC/C(C)=C/C5(C)C=C(C(=O)O)C(C)CC56OC(=O)/C(=C(\O)C34C)C6=O)C(O)C2O)c(OC)c1` (stereo unspecified), the Potency was 9.37 µM (active).

Tested on in a further test: not listed separately
The test is described as follows: Confirmatory screen GU Rhodamine qHTS for Zika virus inhibitors qHTS (AID 1347157). Further: nearly all actives have a fitted effect of over 70% in size. Conditions: purified enzyme assay, Rhodamine110 substrate fluorescence, 15 min; series mostly up to 114 µM; activity change, negative = inhibition: at the top concentration. An outline of the steps:
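Noncovalent NS2B hydrophilic domain/NS3 protease complex (25 nM final) in 10 mM Tris-HCl pH 8.0, 0.01% Tween 20, preincubated 15 min with compounds (up to 114 microM), then 1.5 microM Rhodamine110 substrate. Fluorescence change over 15 min fitted to 4-parameter Hill.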
Regarding `COc1cc(Nc2ccc([N+](=O)[O-])cc2C(=O)O)cc2ccccc12`, the Potency was 1.97 µM (active).

Take `CCCCCOc1ccc(-c2cc(-c3ccc(C(=O)N[C@H]4C[C@@H](O)[C@@H](O)NC(=O)C5[C@@H](O)[C@@H](C)CN5C(=O)C([C@H](O)CC(N)=O)NC(=O)C([C@H](O)[C@@H](O)c5ccc(O)c(OS(=O)(=O)O)c5)NC(=O)C5C[C@@H](O)CN5C(=O)C([C@@H](C)O)NC4=O)cc3)no2)cc1` (stereo partly drawn) (X2-[Orn(4R-OH,5R-OH)][ξThr(3R)][ξPro(4R-OH)][ξhTyr(3S-OH,4S-OH,3'-OSO3H)][ξGln(3R-OH)][X3]; lactam 1-C): the Potency was 4.82 µM (active).

On to `Cc1ccc2[nH]c(=O)c(C3=NN(C(=O)CCC(=O)O)C(c4ccc(Br)cc4)C3)c(-c3ccccc3)c2c1` (stereo unspecified), for which the Potency is 3.93 µM (active).

Consider `COc1cc(/C=C/c2ccccc2)c(C(=O)O)c(O)c1CC=C(C)C`, for which the Potency was 3.06 µM (active).

Turning to `COc1cc2c(c(O)c1OC/C=C(\C)CC/C=C(/C)CCC=C(C)C)CN(C(CCC(=O)O)C(=O)O)C2=O` (stereo unspecified), the Potency was 3.41 µM (active).

Regarding `C/C=C/C=C/C=C/C(=O)O[C@@H]1[C@@H](OC)C2=C(C(=O)N(C(CCC(=O)O)C(=O)O)C2)[C@@]2(C)CCCC(C)(C)[C@H]12` (stereo partly specified), the Potency is 4.82 µM (active).

Take `O=C1NC(=O)/C(=C/c2cccc(C(F)(F)F)c2)S1`: the Potency was 4.41 µM (active).

Take `CC1C(O)C(O)C2C(C(=O)OCCc3ccc(O)cc3)=COC(O[C@@H]3O[C@H](CO)[C@@H](O)[C@H](O)[C@H]3O)C12` (stereo partly specified): the Potency was 8.57 µM (active).

`C/C(=C\CC/C(C)=C/CC[C@]1(C)CCc2cc(O)cc(C)c2O1)CC/C=C(\C)C(=O)O`: the Potency was 3.83 µM (active).

`Cc1cc(C)c2nc(-c3ccccn3)cc(C(=O)Nc3ccc(S(=O)(=O)Nc4onc(C)c4C)cc3)c2c1`: the Potency is 2.78 µM (active).

As for `O=C(O)C1(c2ccc(-c3ccc(Cl)c(Cl)c3)c(F)c2)CC1`, the Potency is 11.1 µM (active).

For `COc1cc(C)c(C(=O)OC2C(C)OC(OC3CCC(C)C4C3C=C(C)C3/C(C)=C\CC/C(C)=C/C5(C)C=C(C(=O)O)C(C)CC56OC(=O)/C(=C(\O)C34C)C6=O)C(O)C2O)c(OC)c1` (stereo unspecified), the Potency was 2.64 µM (active).

As for `C=C1C2CCC3C(CCC4[C@@]3(C)CCC[C@@]4(C)C(=O)O)(C2)[C@@H]1OC(=O)/C(C)=C\C` (stereo partly specified), the Potency is 6.81 µM (active).

Tested on in the next test: not listed separately
Kind of test: ZIKV-mCherry secondary qHTS for Zika virus inhibitors (AID 1347158). On activity change, negative = inhibition: top concentration of the series differs between compounds. To be noted: Vero cells, ZIKV-mCherry infection imaging, 48-72 h; series mostly up to 49.2 µM; activity change, negative = inhibition: at the top concentration. The source says:
Assay Submitters (PI): Avindra Nath, Ph.D., National Institute of Neurological Disorders and Stroke (NINDS), Bethesda, MD Radhakrishnan Padmanabhan, Ph.D., Georgetown University (GU), Washington D.C. Zika Virus causes congenital defects, including microcephaly and is associated with Guillain-Barre syndrome, eningoencephalitis and myelitis in infected adult. […] Using a target-based approach, we hope to establish a screening paradigm to uncover novel, cell-active NS2B-NS3 protease (Zika Virus) specific inhibitors from NCATS' collection of small molecules using qHTS. […] Four assay panel was created to identify potential Zika Virus inhibitors. Namely, (1) GU unlinked NS2B-NS3 AMC tagged protease qHTS, (2) GU unlinked NS2B-NS3 Rhodamine tagged protease qHTS, (3) NINDS linked NS2B-NS3 AMC tagged protease qHTS, (4) NINDS linked NS2B-NS3 Rhodamine tagged protease qHTS. Active compounds were re-acquired and re-screened to confirm inhibition. Inhibitors were further screened against various confirmatory and counterscreens in dose response format. […] A DAPI (mCherry counterscreen) which determine Vero cell toxicity was used to exclude false positive compounds. […] Early Translation Branch (ETB) National Center for Advancing Translational Sciences (NCATS), Rockville, MD National Institute of Health (NIH), Bethesda, Maryland
384 well ZIKV-mCherry Assay: We have developed a new orthogonal imaging assay in 384-well plate format, which uses recombinant virus ZIKV-mCherry in Vero cells. Briefly, 30 microL of Vero cells derived from a green monkey cell line, were dispensed by Multidrop Dispenser into a clear solid bottom black 384 well plate (ultracarrier, Perkin Elmer LifeSciences) at a concentration of 5,000 cells per well. The plate was incubated overnight in a CO2 incubator at 37 degrees C. Compounds were delivered as a 126 nL DMSO solution by Kalypsys pintool transfer. Following compound transfer, 10 microL of ZIKV-mCherry was added at an MOI of 1 and incubated in a CO2 incubator for 48-72 hrs at 37 degrees C. After sufficient incubation of infected cells in test plates, 8 microL of 32% PFA was dispensed into assay plates to fix cells and incubated for 20 min at room temperature. Plates were washed 3 times with PBS using BioTek EL406 microplate washer/dispenser. After washing, 30 microL of PBS with 0.01% TX-100 containing Hoechst dye was dispensed into the each well of the plates for nuclear staining. 384-well plates were imaged on an automated, widefield high content imager (INCell 2200, GE Healthcare) using a 10x/0.45 NA lens and standard DAPI (nuclear stain) and mCherry (cy5) excitation and emission filters. The TIFFs were quantitated using the canned Multi Target Analysis protocol (GE Investigator Workstation software v3.7.2). Briefly, nuclei from the DAPI channel were identified using top hat segmentation and a sensitivity setting of 96 and minimum size area of 35 microm2. A recombinant Zika viral infection was monitored in the Cy5 channel (cells) using a 2 microm collar dilation from the nuclear bitmap. mCherry objects with an average nuclear RFU intensity above 450 (3 stdev above mean negative control wells) were considered "mcherry positive" and data was analyzed by percent infection rate.
(In general: Quantitative high-throughput screening tests each substance at several concentrations.)
With `COc1cc2c(c(O)c1OC/C=C(\C)CC/C=C(/C)CCC=C(C)C)CN(C(CCC(=O)O)C(=O)O)C2=O` (stereo unspecified), the Potency is 6.31 µM (active).

As to `C/C=C/C=C/C=C/C(=O)O[C@@H]1[C@@H](OC)C2=C(C(=O)N(C(CCC(=O)O)C(=O)O)C2)[C@@]2(C)CCCC(C)(C)[C@H]12` (stereo partly specified), the “activity change, negative = inhibition” value was 41.7% [at 16.3 µM] (inactive).

With `C/C(=C\CC/C(C)=C/CC[C@]1(C)CCc2cc(O)cc(C)c2O1)CC/C=C(\C)C(=O)O`, the “activity change, negative = inhibition” value was 51.8% [at 16.3 µM] (inactive).

With `Cc1cc(C)c2nc(-c3ccccn3)cc(C(=O)Nc3ccc(S(=O)(=O)Nc4onc(C)c4C)cc3)c2c1`, the “activity change, negative = inhibition” value is 70.6% (inactive).

The next test concerns Zika virus NS2B-NS3 protease (unlinked complex). Kind of test: Primary screen GU Rhodamine qHTS for Zika virus inhibitors: Unlinked NS2B-NS3 protease assay (AID 1347159). Further: nearly all actives have a fitted effect of over 60% in size. To be noted: Recombinant ZIKV NS2B-NS3 protease, Rhodamine110 substrate fluorescence; series mostly up to 107 µM; activity change, negative = inhibition: at the top concentration. An outline of the steps: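 Compounds, tested up to 114 microM, were incubated for 15 minutes with 25 nM unlinked NS2B-NS3 protease at pH 8.0. Cleavage of 1.5 microM Rhodamine110 substrate was then followed by fluorescence for 15 minutes.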
With `COc1cc(Nc2ccc([N+](=O)[O-])cc2C(=O)O)cc2ccccc12`, the Potency was 2.24 µM (active).

Take `CCCCCOc1ccc(-c2cc(-c3ccc(C(=O)N[C@H]4C[C@@H](O)[C@@H](O)NC(=O)C5[C@@H](O)[C@@H](C)CN5C(=O)C([C@H](O)CC(N)=O)NC(=O)C([C@H](O)[C@@H](O)c5ccc(O)c(OS(=O)(=O)O)c5)NC(=O)C5C[C@@H](O)CN5C(=O)C([C@@H](C)O)NC4=O)cc3)no2)cc1` (stereo partly drawn) (X2-[Orn(4R-OH,5R-OH)][ξThr(3R)][ξPro(4R-OH)][ξhTyr(3S-OH,4S-OH,3'-OSO3H)][ξGln(3R-OH)][X3]; lactam 1-C): the Potency is 2.24 µM (active).

Consider `Cc1ccc2[nH]c(=O)c(C3=NN(C(=O)CCC(=O)O)C(c4ccc(Br)cc4)C3)c(-c3ccccc3)c2c1` (stereo unspecified), for which the Potency was 6.31 µM (active).

Consider `COc1cc(/C=C/c2ccccc2)c(C(=O)O)c(O)c1CC=C(C)C`, for which the Potency was 4.47 µM (active).

For `COc1cc2c(c(O)c1OC/C=C(\C)CC/C=C(/C)CCC=C(C)C)CN(C(CCC(=O)O)C(=O)O)C2=O` (stereo unspecified), the Potency was 2 µM (active).

`C/C=C/C=C/C=C/C(=O)O[C@@H]1[C@@H](OC)C2=C(C(=O)N(C(CCC(=O)O)C(=O)O)C2)[C@@]2(C)CCCC(C)(C)[C@H]12` (stereo partly specified): the Potency is 4.47 µM (active).

For `O=C1NC(=O)/C(=C/c2cccc(C(F)(F)F)c2)S1`, the Potency was 2.51 µM (active).

Consider `C/C(=C\CC/C(C)=C/CC[C@]1(C)CCc2cc(O)cc(C)c2O1)CC/C=C(\C)C(=O)O`, for which the Potency is 8.91 µM (active).

For `Cc1cc(C)c2nc(-c3ccccn3)cc(C(=O)Nc3ccc(S(=O)(=O)Nc4onc(C)c4C)cc3)c2c1`, the Potency is 2 µM (active).

Regarding `O=C(O)C1(c2ccc(-c3ccc(Cl)c(Cl)c3)c(F)c2)CC1`, the Potency is 7.94 µM (active).

Take `COc1cc(C)c(C(=O)OC2C(C)OC(OC3CCC(C)C4C3C=C(C)C3/C(C)=C\CC/C(C)=C/C5(C)C=C(C(=O)O)C(C)CC56OC(=O)/C(=C(\O)C34C)C6=O)C(O)C2O)c(OC)c1` (stereo unspecified): the Potency was 1.26 µM (active).

In the case of `C=C1C2CCC3C(CCC4[C@@]3(C)CCC[C@@]4(C)C(=O)O)(C2)[C@@H]1OC(=O)/C(C)=C\C` (stereo partly specified), the Potency is 6.31 µM (active).
